Assay outcomes deposited in PubChem BioAssay by National Center for Advancing Translational Sciences (NCATS).
This is a sample that favours compounds with a hit; in the whole collection about 19% have one here.
HT1080 IDH1KD tx – kills HT-1080 cells with IDH1 knockdown; HT-1080 IDH1 knockdown viability, ATP luminescence, 48 h; Potency, µM (titrated, usually from 46.1 µM), for the others: at the top dose activity, negative = toxicity, most hits filed as cytotoxic; 360,000 tested, 2% active;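 further: potency means the concentration at half of the fitted maximal effect; 0% = DMSO wells and -100% = cell-free medium wells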
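Knockdown cells (IDH1KD HT-1080) received compounds 2 h after plating at 750 cells/well and were kept 48 h at 37 °C in 5% FBS RPMI. A CellTiter-Glo luminescence read gave % activity for curve fitting.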
DT40 TDP1 CPT – growth inhibition of DT40 Tdp1-/-;hTDP1 cells with camptothecin (screen for TDP1 inhibitors). chicken DT40 Tdp1-/-;hTDP1 cells + 20 nM CPT, ATP luminescence, 48 h. Potency, µM (series often up to 46.2 µM), without a hit: at the top dose activity change, negative = growth inhibition, hits mostly inhibitors. 420,000 tested, 12% active; further: potency means the concentration at half of the fitted maximal effect; nearly all actives have a fitted effect of over 55% in size
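Chicken DT40 Tdp1-/- cells complemented with human TDP1, 400 cells/well, exposed to compounds plus 20 nM camptothecin for at least 48 h at 37 C; viability read as ATP content by CellTiter-Glo luminescence.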
HT1080NT lethal – kills 2HG-producing HT-1080-NT fibrosarcoma cells. 360,000 tested, 1.6% active. HT-1080-NT fibrosarcoma viability, CellTiter-Glo ATP luminescence, 48 h. Potency, µM (highest dose often 46.1 µM), for inactives: top-dose activity, negative = less viability, actives largely listed as cytotoxic;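 further: NT is the 2HG producing partner of a matched IDH1 knockdown line; potency means the concentration at half of the fitted maximal effect; 0% = DMSO-treated cells and -100% = media-only wells without cells; nearly all actives have a fitted effect of over 55% in size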
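Compounds were tested in concentration-response format on HT-1080-NT cells for 48 hours at 37 degrees C. Cell viability came from CellTiter-Glo luminescence; curves were classified by r2, response magnitude and activity.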
DT40 TDP1 no CPT – qHTS for Inhibitors of human tyrosyl-DNA phosphodiesterase 1 (TDP1): qHTS in cells in absence of CPT | DT40 Tdp1-/- hTDP1 cells, no CPT, ATP luminescence, 48 h | Potency, µM (top dose mostly 46.2 µM), for the others: at the top dose activity change, negative = growth inhibition, actives largely listed as inhibitors | 420,000 tested, 15% active | AID 686978, 2013; further: potency means the concentration at half of the fitted maximal effect; nearly all actives have a fitted effect of over 55% in size
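Chicken DT40 Tdp1-/- cells complemented with human TDP1, screened without camptothecin (DMSO vehicle only), 400 cells/well. Compounds pin-transferred, cells incubated at 37 °C for at least 48 hr. Growth read as ATP-dependent luminescence (CellTiter-Glo, 30 min at RT).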
ELG1 repair inh – inhibitors of ELG1-dependent DNA repair in HEK293T cells | 330,000 tested, 2.3% active | Potency, µM (top dose mostly 46.1 µM), inactives show at the top dose activity change, negative = inhibition, most hits filed as inhibitors | AID 504467 | HEK293T ELG1-luciferase reporter, luminescence, 16 h; DNA damage induced by 5-fluorouridine; further: potency means the concentration at half of the fitted maximal effect; nearly all actives have a fitted effect of over 55% in size
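In this reporter screen, reduction of luminescence relative to DMSO vehicle indicated activity. Compounds and 5-fluorouridine were added together to 2,000 cells per well, incubated for 16 hr at 37 °C, then developed with ONE-Glo.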
IL-1B inflam inh – blocks inflammasome-driven IL-1 beta release | activity change, % at 57.5 µM | AID 743279 | 360,000 tested, 4.7% active | THP-1 LPS/ATP IL-1B secretion, AlphaLISA, 16 h; hits give low values; in the data active means activity change below about -50%; inconclusive means mostly about -30% to -49%
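Secreted IL-1B measured by AlphaLISA bead assay after 16 h compound exposure of THP-1 cells; compounds (final up to 57.5 uM) added 1 h before LPS (250 ng/mL) and ATP (1.25 mM) stimulation; lower signal means less secretion.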
The depositor's hits bear a star; i = inactive; ? = inconclusive; / = no result given; ! = a repeat was not active; [ ] = dose if it differs, or a comment. Unless noted, the call rests on the fitted dose curve; in most records, active means well fitted curve in the direction sought with a large enough effect; inconclusive means small, poorly fitted or top-dose-only effect, or another doubt; inactive means no such curve, though single readings can be large; an effect the other way counts as inactive or inconclusive. Unless noted, on the % scale 0 is the no-effect control and ±100 the full control effect.

SMILES	HT1080 IDH1KD tx	DT40 TDP1 CPT	HT1080NT lethal	DT40 TDP1 no CPT	ELG1 repair inh	IL-1B inflam inh
Cc1cc(=O)oc2c(C)c(OC3CCCCC3=O)ccc12 (centres undefined)	-9%	-5%	-5%	-2%	3%	-1
CN1CCN(c2nc(-c3ccccc3Cl)nc3ccccc23)CC1	1%	-4%	2%	2%	6%	?
COc1ccc(-c2[nH]c(-c3ccc(Cl)cc3)nc2SCC(=O)Nc2nccs2)cc1	?	16µM*	?	23µM*	?	-16
CCc1ccc(NC(=O)CSc2nc(-c3ccccc3Cl)nc3c2Cc2c(CO)cnc(C)c2O3)cc1	/	?	/	1%	/	/
CCOc1ccc(C2=CSC3=NCCN23)cc1[N+](=O)[O-]	3%	9%	2%	-9%	28%	-14
COc1ccc(S(=O)(=O)N2CCOC2CNC(=O)C(=O)NCCc2ccccc2OC)cc1C (centres undefined)	-2%	?	-19%	?	?	-15
c1ccc2nc(N3CCCC3)c(N3CCCCC3)nc2c1	-14%	-18%	-4%	?	/	20
CCc1ccc(-c2cc(C)no2)cc1S(=O)(=O)Nc1cc(OC)c(OC)c(OC)c1	/	16µM*	/	16µM*	/	/
CCC(=O)N1N=C(c2ccc(Cl)cc2)CC1c1ccco1 (centres undefined)	-10%	23µM*	-3%	12µM*	1%	/
COC(=O)c1scc(-c2ccc(C)cc2)c1S(=O)(=O)Nc1cc(C)ccc1OC	/	?	/	23µM*	/	/
COc1ccccc1-c1cncnc1NCc1ccccc1	/	-3%	/	-12%	/	/
COc1cc(C2NC(=O)NC(C)=C2C(=O)OCC2CCCCC2)ccc1O (centres undefined)	0%	8%	5%	?	-5%	-7
Cc1cccc(-n2ncc3c(NCCc4ccc(S(N)(=O)=O)cc4)ncnc32)c1	-20%	29µM*	-15%	?	?	-13
O=C(NCCN1CCN(c2ccccc2)CC1)Nc1cccc(Br)c1	0%	?	?	29µM*	?	?
Cc1cccc(NC(=O)CSc2n[nH]c(-c3ccncc3)n2)c1C	5%	12µM*	3%	-29%	-3%	36
Cn1cc(CN2CCc3ccccc3C2)c2ccccc21	?	9.2µM*	-5%	?	0%	-16
CC(C)c1ccc(N2C(=NC(=O)C3CC3)SC3CS(=O)(=O)CC32)cc1 (centres undefined)	3%	-14%	-4%	5%	2%	31
CCS(=O)(=O)N1CCC(C(=O)Oc2ccc(C)c(C)c2)CC1	3%	-3%	3%	7%	9%	12
CCOc1ccc(/C=N/NC(=O)c2ccccc2NC(=O)c2ccc(OC)cc2)cc1	-17%	?	-22%	?	?	18
Cc1ccc(-n2c(C)cc(/C([O-])=C(/C(=S)Nc3ccc(F)c(Cl)c3)[n+]3ccccc3)c2C)cc1	-27%	23µM*	-12%	23µM*	-18%	?
Cc1cc(OCCOCC[N+](C)(C)Cc2ccccc2)ccc1C(C)(C)CC(C)(C)C	/	1.2µM*	/	1.1µM*	/	/
COc1ccccc1NC(=O)CC1C(=O)NCCN1C(=O)Nc1ccc(Cl)c(Cl)c1 (centres undefined)	?	?	16µM*	-23%	-17%	/
Cc1c(NC(=O)C(C)Oc2ccc(Br)cc2Cl)c(=O)n(-c2ccccc2)n1C (centres undefined)	0%	-24%	5%	-11%	5%	3
COc1ccc(NC(=O)C[C@H]2C(=O)N(c3ccc(Br)cc3)C[C@@H]2CSC)cc1	-29%	?	-20%	23µM*	/	-20
Cn1nc(C(C)(C)C)cc1C(=O)N1CCCC(C)(C(=O)NS(=O)(=O)C2CC2)C1 (centres undefined)	7%	6.5µM*	?	6.5µM*	/	17
SMILES	HT1080 IDH1KD tx	DT40 TDP1 CPT	HT1080NT lethal	DT40 TDP1 no CPT	ELG1 repair inh	IL-1B inflam inh
CCOC(=O)c1c2c3c(c(Cl)ccc3[nH]c1=O)C(=O)c1ccccc1-2	-1%	-16%	2%	?	-7%	-85*
COC(=O)[C@@]1(Cc2ccc(F)cc2)[C@H]2c3cc(C(=O)N(C)C)n(CC4CC4)c3C[C@H]2CN1C(=O)c1ccccc1	-28%	?	?	18µM*	/	0
Cc1cc(C)c2c(=O)n3c(nc2c1)C(C)NC(=O)c1cccnc1-3 (centres undefined)	16%	12%	17%	-7%	/	-15
CCC1CN(C(=O)N2CCC(C(=O)NCc3ccc(C)o3)CC2)c2cc(C)ccc2O1 (centres undefined)	11%	16µM*!	18%	?	-13%	-1
CCOC(=O)c1cnc[nH]c1=O	-2%	-11%	0%	14%	/	-6
O=C(NCc1ccco1)c1ccc2c(c1)N(Cc1ccccc1F)C(=O)c1ccccc1S2(=O)=O	/	-12%	/	?	/	/
O=C(c1ccccc1)N1CCN(C(=O)c2ccccc2Br)CC1	0%	-12%	-3%	6%	-27%	?
C=C1CCc2c([nH]c3ccc(OCC(C)C)cc23)C1=O	13µM*	0.82µM*	7.3µM*	0.92µM*	?	-99*
Cn1c(COc2ccc(F)cc2)nnc1SCC(=O)NC1CC1	-3%	-5%	-15%	-5%	2%	i
Cc1ccc(OCC(=O)Nc2nonc2-c2ccc(Br)cc2)cc1	/	-6%	/	-18%	/	/
Cc1cc(C)nc(NC(=NCCc2c[nH]c3ccccc23)NC(=O)Nc2ccccc2)n1	-28%	?	-20%	18µM*	15µM*	-23
C[C@@H]1CCC[C@@]2(O[C@@H](CCO)C[C@H](O)[C@H]2O)O1	11%	2%	22%	1%	/	13
CCOC(=O)CNC(=O)CSc1nnc(NC(=O)c2ccc(S(=O)(=O)N3CCOCC3)cc2)s1	11%	-7%	3%	4%	16%	-4
Cc1ccccc1OCC(=O)Nc1ccc2c(c1)C(=O)N(CCC(=O)O)C2=O	13%	?	0%	2%	-2%	10
